In assay [1] the target is Ribosomal protein S6 kinase alpha-1 (Homo sapiens) (UniProt Q15418). Particulars: at 1 µM.
For assay [2] the target is unchanged. The note with it: at 10 µM.
Assay [3] addresses Ribosomal protein S6 kinase alpha-3 (Homo sapiens) (UniProt P51812). The note with it: at 1 µM.
The target is the same in assay [4]. Particulars: at 10 µM.
The target of assay [5] is Ribosomal protein S6 kinase alpha-2 (Homo sapiens) (UniProt Q15349). The note with it: at 1 µM.
The target is the same in assay [6]. Particulars: at 10 µM.
Assay [7] concerns the target Ribosomal protein S6 kinase alpha-6 (Homo sapiens) (UniProt Q9UK32). The note with it: at 1 µM.
The target is the same in assay [8]. Particulars: at 10 µM.
Assay [9] concerns the target Mitogen-activated protein kinase 14 (Homo sapiens) (UniProt Q16539). Particulars: at 1 µM.
Assay [10] has the same target. The note with it: at 10 µM.
Assay [11] has as its target Mitogen-activated protein kinase 11 (Homo sapiens) (UniProt Q15759). The note with it: at 1 µM.
Assay [12] concerns the target T1, Mitogen-activated protein kinase 13 (Homo sapiens) (UniProt O15264).
T1 sequence (whole entry): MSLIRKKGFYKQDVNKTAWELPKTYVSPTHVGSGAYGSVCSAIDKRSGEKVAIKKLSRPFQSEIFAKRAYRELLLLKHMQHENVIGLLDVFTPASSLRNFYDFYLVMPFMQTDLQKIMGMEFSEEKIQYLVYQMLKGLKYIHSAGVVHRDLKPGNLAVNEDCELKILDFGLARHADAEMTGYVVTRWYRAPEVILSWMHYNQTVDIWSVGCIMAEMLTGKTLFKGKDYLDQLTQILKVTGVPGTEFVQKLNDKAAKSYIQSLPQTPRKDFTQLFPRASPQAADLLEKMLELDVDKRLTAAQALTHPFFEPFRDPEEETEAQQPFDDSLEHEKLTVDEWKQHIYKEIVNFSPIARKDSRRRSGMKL
Particulars: at 1 µM.

Assay [13] concerns the target T1, Mitogen-activated protein kinase 13 (Homo sapiens). The note with it: at 10 µM.
The target of assay [14] is T2, Serine/threonine-protein kinase Sgk1 (Homo sapiens) (UniProt O00141).
T2 sequence (whole entry): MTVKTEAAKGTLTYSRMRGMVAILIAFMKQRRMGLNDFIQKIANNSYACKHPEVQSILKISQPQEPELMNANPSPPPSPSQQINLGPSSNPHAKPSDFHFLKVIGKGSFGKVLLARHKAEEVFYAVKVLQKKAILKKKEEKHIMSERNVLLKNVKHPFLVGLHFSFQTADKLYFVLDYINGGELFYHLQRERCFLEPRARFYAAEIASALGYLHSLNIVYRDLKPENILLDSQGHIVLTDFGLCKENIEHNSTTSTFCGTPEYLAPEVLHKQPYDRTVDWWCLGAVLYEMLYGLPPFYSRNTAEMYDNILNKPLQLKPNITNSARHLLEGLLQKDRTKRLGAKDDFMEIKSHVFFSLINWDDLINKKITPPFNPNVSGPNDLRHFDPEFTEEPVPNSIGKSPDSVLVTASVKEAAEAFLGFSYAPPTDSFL
The note with it: at 1 µM.

Assay [15] concerns the target T2, Serine/threonine-protein kinase Sgk1 (Homo sapiens). Particulars: at 10 µM.
For assay [16], the target named is T3, Serine/threonine-protein kinase Sgk2 (Homo sapiens) (UniProt Q9HBY8).
T3 sequence (whole entry): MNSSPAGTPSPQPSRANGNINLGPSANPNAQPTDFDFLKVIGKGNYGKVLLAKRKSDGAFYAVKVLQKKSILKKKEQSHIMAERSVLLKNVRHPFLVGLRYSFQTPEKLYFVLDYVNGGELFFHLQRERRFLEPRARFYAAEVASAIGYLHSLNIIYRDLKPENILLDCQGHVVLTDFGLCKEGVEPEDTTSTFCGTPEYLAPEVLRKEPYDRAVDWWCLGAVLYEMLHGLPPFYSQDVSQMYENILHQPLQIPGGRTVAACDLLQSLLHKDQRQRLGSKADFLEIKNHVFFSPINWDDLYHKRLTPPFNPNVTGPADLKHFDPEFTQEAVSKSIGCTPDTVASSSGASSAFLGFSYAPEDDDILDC
Particulars: at 1 µM.

Assay [17] addresses T3, Serine/threonine-protein kinase Sgk2 (Homo sapiens). Particulars: at 10 µM.
Assay [18] deals with Serine/threonine-protein kinase SIK1 (Homo sapiens) (UniProt P57059). Particulars: at 1 µM.
Serine/threonine-protein kinase SIK1 (Homo sapiens), sequence (P57059 whole entry): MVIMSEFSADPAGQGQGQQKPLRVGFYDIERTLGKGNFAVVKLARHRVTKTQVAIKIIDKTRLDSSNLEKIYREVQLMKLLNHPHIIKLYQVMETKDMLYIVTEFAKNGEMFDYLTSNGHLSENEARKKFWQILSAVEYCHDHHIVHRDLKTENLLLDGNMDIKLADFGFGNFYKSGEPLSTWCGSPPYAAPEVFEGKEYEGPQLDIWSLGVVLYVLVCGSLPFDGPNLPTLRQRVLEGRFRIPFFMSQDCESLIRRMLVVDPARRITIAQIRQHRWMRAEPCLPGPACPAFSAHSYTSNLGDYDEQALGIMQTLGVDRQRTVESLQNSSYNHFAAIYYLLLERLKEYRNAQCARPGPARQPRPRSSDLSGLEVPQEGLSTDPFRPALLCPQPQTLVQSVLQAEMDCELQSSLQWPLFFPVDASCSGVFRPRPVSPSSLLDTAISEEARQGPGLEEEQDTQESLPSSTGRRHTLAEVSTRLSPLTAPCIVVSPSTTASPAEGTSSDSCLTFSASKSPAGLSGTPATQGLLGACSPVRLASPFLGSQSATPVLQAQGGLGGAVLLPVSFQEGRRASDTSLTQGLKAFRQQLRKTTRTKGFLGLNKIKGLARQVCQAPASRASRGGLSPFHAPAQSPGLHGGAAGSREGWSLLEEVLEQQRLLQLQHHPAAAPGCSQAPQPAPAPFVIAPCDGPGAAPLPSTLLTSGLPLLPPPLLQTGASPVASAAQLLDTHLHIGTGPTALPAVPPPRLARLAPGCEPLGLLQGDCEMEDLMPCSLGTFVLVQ
For assay [19], the target named is Mitogen-activated protein kinase 11 (Homo sapiens) (UniProt Q15759). Particulars: at 10 µM.
Mitogen-activated protein kinase 11 (Homo sapiens), sequence (Q15759 whole entry): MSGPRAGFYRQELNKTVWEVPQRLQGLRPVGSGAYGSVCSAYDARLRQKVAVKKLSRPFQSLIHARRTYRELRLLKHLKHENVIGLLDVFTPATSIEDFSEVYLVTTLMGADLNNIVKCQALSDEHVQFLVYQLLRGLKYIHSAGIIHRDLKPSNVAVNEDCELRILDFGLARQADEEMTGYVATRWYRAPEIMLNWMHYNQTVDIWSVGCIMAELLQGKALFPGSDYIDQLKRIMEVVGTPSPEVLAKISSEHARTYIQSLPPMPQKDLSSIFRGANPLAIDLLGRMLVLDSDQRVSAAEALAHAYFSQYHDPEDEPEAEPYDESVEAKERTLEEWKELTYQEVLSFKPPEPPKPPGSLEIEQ
The target of assay [20] is T4, Serine/threonine-protein kinase Sgk3 (Homo sapiens) (UniProt Q96BR1).
T4 sequence (whole entry): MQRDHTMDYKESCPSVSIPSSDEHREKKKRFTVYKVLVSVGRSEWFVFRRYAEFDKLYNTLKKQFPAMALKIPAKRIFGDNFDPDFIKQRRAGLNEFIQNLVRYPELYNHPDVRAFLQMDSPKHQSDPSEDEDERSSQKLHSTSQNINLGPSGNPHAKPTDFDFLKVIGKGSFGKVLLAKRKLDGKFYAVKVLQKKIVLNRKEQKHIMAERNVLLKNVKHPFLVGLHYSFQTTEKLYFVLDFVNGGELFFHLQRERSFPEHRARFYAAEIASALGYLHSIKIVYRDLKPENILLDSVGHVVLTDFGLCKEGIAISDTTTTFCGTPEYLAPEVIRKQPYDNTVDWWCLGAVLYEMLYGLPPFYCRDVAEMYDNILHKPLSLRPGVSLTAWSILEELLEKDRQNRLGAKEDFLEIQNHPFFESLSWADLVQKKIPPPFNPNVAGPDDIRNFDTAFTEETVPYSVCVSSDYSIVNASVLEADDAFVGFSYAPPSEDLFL
Particulars: at 10 µM.

Mitogen-activated protein kinase 14 (Homo sapiens), sequence (Q16539 whole entry): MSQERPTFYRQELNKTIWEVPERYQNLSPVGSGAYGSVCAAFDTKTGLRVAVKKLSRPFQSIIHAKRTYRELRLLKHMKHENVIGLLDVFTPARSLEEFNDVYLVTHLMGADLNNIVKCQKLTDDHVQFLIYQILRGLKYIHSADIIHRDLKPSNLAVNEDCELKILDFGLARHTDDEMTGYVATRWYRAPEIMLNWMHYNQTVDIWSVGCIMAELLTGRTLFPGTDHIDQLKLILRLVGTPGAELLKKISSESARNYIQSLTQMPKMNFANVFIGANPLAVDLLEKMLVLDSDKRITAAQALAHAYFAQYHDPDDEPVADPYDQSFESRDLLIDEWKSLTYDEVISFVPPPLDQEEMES
Ribosomal protein S6 kinase alpha-2 (Homo sapiens), sequence (Q15349 whole entry): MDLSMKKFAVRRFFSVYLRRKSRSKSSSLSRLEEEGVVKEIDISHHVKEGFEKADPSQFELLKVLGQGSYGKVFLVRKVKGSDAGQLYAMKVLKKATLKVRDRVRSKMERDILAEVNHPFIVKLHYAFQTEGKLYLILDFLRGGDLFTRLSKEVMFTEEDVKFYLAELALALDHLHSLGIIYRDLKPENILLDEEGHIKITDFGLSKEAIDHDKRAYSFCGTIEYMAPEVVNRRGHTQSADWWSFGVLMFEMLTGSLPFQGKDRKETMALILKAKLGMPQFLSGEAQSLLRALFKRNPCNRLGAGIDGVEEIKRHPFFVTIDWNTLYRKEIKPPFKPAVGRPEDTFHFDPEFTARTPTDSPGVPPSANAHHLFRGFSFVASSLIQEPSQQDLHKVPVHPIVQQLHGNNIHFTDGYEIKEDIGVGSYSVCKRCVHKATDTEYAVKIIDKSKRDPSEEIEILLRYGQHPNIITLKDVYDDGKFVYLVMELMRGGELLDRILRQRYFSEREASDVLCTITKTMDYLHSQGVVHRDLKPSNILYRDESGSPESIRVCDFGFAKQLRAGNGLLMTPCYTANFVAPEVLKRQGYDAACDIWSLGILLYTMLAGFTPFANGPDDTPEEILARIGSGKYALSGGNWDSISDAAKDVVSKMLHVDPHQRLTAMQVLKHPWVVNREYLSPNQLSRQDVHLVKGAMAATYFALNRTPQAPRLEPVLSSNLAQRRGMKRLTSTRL
Ribosomal protein S6 kinase alpha-3 (Homo sapiens), sequence (P51812 whole entry): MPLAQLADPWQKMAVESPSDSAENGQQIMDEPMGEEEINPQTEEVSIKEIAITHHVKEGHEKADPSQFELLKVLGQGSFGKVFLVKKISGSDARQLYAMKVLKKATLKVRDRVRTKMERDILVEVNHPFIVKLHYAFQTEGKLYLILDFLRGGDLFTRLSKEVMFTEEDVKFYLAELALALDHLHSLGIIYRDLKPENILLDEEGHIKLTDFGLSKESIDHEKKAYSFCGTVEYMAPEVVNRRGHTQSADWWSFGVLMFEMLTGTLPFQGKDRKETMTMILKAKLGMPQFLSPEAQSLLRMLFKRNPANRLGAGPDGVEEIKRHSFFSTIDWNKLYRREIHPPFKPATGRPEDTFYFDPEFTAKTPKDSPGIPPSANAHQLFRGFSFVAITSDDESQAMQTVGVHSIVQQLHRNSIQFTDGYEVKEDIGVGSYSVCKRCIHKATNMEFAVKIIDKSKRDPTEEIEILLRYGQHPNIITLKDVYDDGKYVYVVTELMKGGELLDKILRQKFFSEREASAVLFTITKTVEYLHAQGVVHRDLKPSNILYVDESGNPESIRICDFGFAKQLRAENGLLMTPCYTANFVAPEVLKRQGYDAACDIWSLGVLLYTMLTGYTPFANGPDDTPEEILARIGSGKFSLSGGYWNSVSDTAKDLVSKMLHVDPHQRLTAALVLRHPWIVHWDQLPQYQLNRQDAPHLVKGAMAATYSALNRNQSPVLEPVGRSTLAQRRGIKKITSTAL
Ribosomal protein S6 kinase alpha-6 (Homo sapiens), sequence (Q9UK32 whole entry): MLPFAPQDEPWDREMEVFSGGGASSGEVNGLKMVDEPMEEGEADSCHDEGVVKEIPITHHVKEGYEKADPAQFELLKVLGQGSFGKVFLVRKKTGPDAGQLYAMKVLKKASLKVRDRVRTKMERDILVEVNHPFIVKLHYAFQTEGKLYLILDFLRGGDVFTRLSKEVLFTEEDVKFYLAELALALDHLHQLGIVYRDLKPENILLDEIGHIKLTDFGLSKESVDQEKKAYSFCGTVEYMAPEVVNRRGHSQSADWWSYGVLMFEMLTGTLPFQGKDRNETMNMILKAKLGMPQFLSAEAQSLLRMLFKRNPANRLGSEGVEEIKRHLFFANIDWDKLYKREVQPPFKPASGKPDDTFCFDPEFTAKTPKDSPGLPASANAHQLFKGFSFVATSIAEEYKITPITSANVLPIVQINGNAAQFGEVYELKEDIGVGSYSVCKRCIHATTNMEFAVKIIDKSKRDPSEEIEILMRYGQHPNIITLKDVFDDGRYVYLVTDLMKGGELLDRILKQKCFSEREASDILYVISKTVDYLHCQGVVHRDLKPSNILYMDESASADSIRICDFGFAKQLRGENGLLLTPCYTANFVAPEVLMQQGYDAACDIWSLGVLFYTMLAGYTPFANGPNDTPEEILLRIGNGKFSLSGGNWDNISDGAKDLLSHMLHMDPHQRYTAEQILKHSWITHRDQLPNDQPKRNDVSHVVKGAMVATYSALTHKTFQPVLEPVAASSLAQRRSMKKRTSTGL
Ribosomal protein S6 kinase alpha-1 (Homo sapiens), sequence (Q15418 whole entry): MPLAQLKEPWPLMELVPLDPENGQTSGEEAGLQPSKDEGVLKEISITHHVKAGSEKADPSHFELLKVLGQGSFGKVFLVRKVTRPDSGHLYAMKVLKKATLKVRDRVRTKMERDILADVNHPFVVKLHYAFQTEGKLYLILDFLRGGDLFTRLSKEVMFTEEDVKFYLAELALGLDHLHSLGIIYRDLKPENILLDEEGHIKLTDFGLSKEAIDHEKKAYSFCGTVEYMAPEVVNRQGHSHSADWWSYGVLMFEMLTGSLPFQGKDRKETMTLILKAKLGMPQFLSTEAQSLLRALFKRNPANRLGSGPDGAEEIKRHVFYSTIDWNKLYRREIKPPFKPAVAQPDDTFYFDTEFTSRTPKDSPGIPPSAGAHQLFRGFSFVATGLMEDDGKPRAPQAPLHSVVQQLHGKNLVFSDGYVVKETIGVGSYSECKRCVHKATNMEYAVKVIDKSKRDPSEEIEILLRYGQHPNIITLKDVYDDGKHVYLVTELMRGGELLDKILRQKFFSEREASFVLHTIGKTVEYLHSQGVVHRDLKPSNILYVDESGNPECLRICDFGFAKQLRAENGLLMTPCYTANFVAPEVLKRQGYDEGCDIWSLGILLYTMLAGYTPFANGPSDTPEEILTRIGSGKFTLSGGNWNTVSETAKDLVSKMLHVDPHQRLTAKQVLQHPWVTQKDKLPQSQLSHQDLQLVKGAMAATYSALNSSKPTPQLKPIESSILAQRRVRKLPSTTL

For the molecule `CN(C)S(=O)(=O)c1ccc2c(c1)/C(=C/c1cc3c([nH]1)CCCC3)C(=O)N2`, the residual activity in assay [1] stood at 95%; in assay [2], 95%; in assay [3], 61%; in [4], 42%; in [5] it was 36%; in assay [6], 17%. Moreover, the residual activity in assay [7] was determined as 84%; in assay [8] it was 89%; in assay [9] it was 87%; in assay [10], 86%; in assay [11], 94%; in assay [12], 97%. In addition, the residual activity in assay [13] was determined as 96%; in [14], 82%; in [15] it was 96%; in assay [16], 115%; in assay [17], 95%.
In the case of `O=C1NC(=O)C(c2cn(CCCn3ccnc3)c3ccccc23)=C1Nc1ccccc1`, the residual activity in [1] was 8%; in assay [2], 1%; in [3], 3%; in assay [4] it was 1%; in [5], 0%; in assay [6], -1%. Also, the residual activity in assay [7] was 5%; in assay [8] it was 2%; in assay [9] it was 62%; in assay [10], 78%; in assay [14] it was 46%; in assay [15] it was 14%. In addition, the residual activity amounted to 52% in assay [16], 12% in [17] and 79% in assay [18].
`Nc1ncnc2c1c(-c1ccc(Oc3ccccc3)cc1)cn2C1CCCC1`: the residual activity worked out at 123% in [1]; 39% in [2]; 65% in [3]; 37% in assay [4]; 106% in [5]; 69% in assay [6]. The residual activity worked out at 91% in assay [7]; 76% in assay [8]; 86% in assay [9]; 63% in [10]; 87% in [11]; 75% in [19]. The residual activity was 95% in assay [12]; 110% in assay [14]; 111% in assay [15]; 98% in assay [16]; 78% in assay [17]; 86% in [20]. Also, the residual activity in [18] came to 78%.
Consider `O=c1cc(N2CCOCC2)oc2c1ccc1ccccc12`, for which the residual activity in assay [1] stood at 108%; in assay [2], 97%; in assay [3], 57%; in assay [4], 46%; in assay [5], 109%; in [6], 99%. Moreover, the residual activity came to 110% in assay [7]; 101% in assay [8]; 100% in assay [9]; 92% in [10]; 93% in [11]; 101% in [19]. Moreover, the residual activity in assay [12] amounted to 100%; in assay [13], 95%; in assay [14], 105%; in assay [15], 97%; in [16] it was 92%; in assay [17], 86%. Besides, the residual activity in assay [20] was 97%; in [18] it was 95%.
In the case of `CC(C)c1nn(-c2c(Cl)cccc2Cl)c2nc(Cc3ccc(OCCO)cc3)[nH]c(=O)c12`, the residual activity came out at 105% in [1]; 56% in assay [2]; 46% in [3]; 29% in assay [4]; 88% in [5]; 47% in assay [6]. Also, the residual activity in [7] came out at 71%; in assay [8], 49%; in [9], 92%; in assay [10], 82%; in [19], 105%; in [13], 59%. Moreover, the residual activity in assay [14] stood at 99%; in [15], 103%; in assay [16] it was 97%; in [17] it was 91%; in [20], 81%; in assay [18], 109%.
On to `CCN(CC)CCNC(=O)c1c(C)[nH]c(/C=C2\C(=O)Nc3ccc(Cl)cc32)c1C`, for which the residual activity in [1] worked out at 11%; in assay [2], 2%; in [3] it was 11%; in [4], 1%; in assay [5] it was 9%; in [6], 1%. Also, the residual activity came out at 14% in [7]; 9% in assay [8]; 82% in assay [9]; 52% in assay [10]; 59% in [14]; 23% in assay [15]. In addition, the residual activity in assay [16] is 60%; in assay [17] it was 32%; in [20] it was 73%; in assay [18], 31%.
`NC(=O)Nc1sc(-c2ccc(F)cc2)cc1C(N)=O`: the residual activity amounted to 85% in assay [1]; 33% in [2]; 33% in assay [3]; 9% in assay [4]; 30% in assay [5]; 7% in assay [6]. For the same molecule, the residual activity came out at 91% in assay [9]; 77% in assay [10]; 89% in assay [11]; 68% in [19]; 90% in [12]; 73% in assay [13]. The residual activity in [20] turned out to be 85%; in [18], 28%.

(Values after ChEMBL document CHEMBL2218924, “A broad activity screen in support of a chemogenomic map for kinase signalling research and drug discovery” (Biochem J, 2013).)
